Screening data deposited in PubChem BioAssay by National Center for Advancing Translational Sciences (NCATS).
Most compounds without a hit are left out; they make up all but 21% or so of the library.
NS1 function inh: inhibitors of influenza NS1 protein function; 270,000 compounds, 0.4% hits; Potency, µM (top dose mostly 46.1 µM), for the others: at the top dose activity, positive = more growth; calls by dose curve; note: potency is the fitted concentration of half-maximal effect; actives are rising curves; nearly all actives have a fitted effect of over 50% in size
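Read-out: OD600 growth recovery of NS1-expressing budding yeast. Cells grown overnight at 30C in -URA glucose medium, washed, resuspended and diluted 1:100 in 2% galactose assay medium, pH 6.0. Same strain lacking NS1 served as positive control.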
Pf growth 48h: P. falciparum growth inhibition at 48 hours (one generation); P. falciparum luciferase growth in erythrocytes, 48 h; Potency, µM (highest dose often 28.7 µM), for the others: at the top dose activity change, negative = inhibition, usual class: inhibitors; 310,000 compounds, 5.9% hits; note: potency is the fitted concentration of half-maximal effect; % is set by controls: 0 for no effect and ±100 for the full control effect
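Firefly luciferase activity from engineered P. falciparum reports growth; inhibitors lower the luminescent signal. Cultures contained 2% hematocrit erythrocytes at 0.1% final parasitemia.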
SARS PLP yeast: inhibitors of SARS-CoV papain-like protease in yeast; S. cerevisiae expressing SARS-CoV PLpro, growth rescue; Potency, µM (doses to about 32.9 µM), without a hit: at the top dose activity, positive = growth rescue, hits mostly activators; 330,000 compounds, 0.19% hits; AID 485353; calls by dose curve; note: potency is the fitted concentration of half-maximal effect; 0% is about no effect; nearly all actives have a fitted effect of over 55% in size
Shiga toxin inh: inhibitors of Shiga toxin in Vero cells. inhibition, % at 38.7 µM. Vero cells, Shiga toxin protein synthesis inhibition reporter. 290,000 compounds, 9.2% hits; in the data active = inhibition mostly above about 28%, no sharp cut-off; inactive = mostly below about 43%; note: 0% is about no effect
CHX counter: counter-screen hit for Shiga toxin inhibitors, cycloheximide; cell reporter, cycloheximide protein synthesis inhibition counterscreen; AID 2314; 300,000 compounds, 12% hits; max response, %; in the data active = max response mostly above about 13%, no sharp cut-off; inactive = mostly below about 14%; note: read at 38.3 µM for the half of the compounds with a filed dose; 0% is about no effect
Pf growth 96h: inhibits malaria parasite growth, 96 h; P. falciparum luciferase reporter growth, 96 h; Potency, µM (titrated, usually from 28.7 µM), for inactives: at the top dose activity change, negative = inhibition, actives largely listed as inhibitors; 320,000 compounds, 6.9% hits; note: potency is the fitted concentration of half-maximal effect; % is set by controls: 0 for no effect and ±100 for the full control effect
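Plates of compound plus infected erythrocytes (2% hematocrit, 0.05% parasitemia final) incubate 96 hours, 37 C, 5% CO2. Detection reagent added; reduced luminescence from the parasites' luciferase reporter flags inhibition.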
The depositor's hits bear a star; i = inactive; ? = inconclusive; . = not tested or not shown; ! = repeats disagree; [ ] = remark or other dose. Unless noted, calls come from the whole dose curve; as a rule, active = well fitted inhibition curve with a large enough effect; inconclusive = small, poorly fitted or top-dose-only effect, or another doubt; inactive = no such curve, though single readings can be large or run the other way.

SMILES	NS1 function inh	Pf growth 48h	SARS PLP yeast	Shiga toxin inh	CHX counter	Pf growth 96h
CCNc1ccc(Br)cc(C(=O)/C=C/c2ccc(Cl)cc2Cl)c1=O	-22%	?	-66%	11	12	-109%
CCOC(=O)CSc1nnc(NC(=O)c2cccc([N+](=O)[O-])c2)s1	9%	-22%	7%	-2	-2	12µM*
N#Cc1cc(S(=O)(=O)c2ccc(F)cc2)c(N)[nH]c1=O	3%	22%[1.15 µM]	0%	-5	1	?
CC1=C(C#N)C(c2cn(-c3ccccc3)nc2-c2cccs2)C(C#N)=C(C)N1	-19%	1.7µM*	-1%	-5	-9	44%
CCCN(C(=O)c1ccco1)c1nnc(-c2cccc(C)c2)s1	2%	3%	-1%	72*	61*	30%
COc1cccc(CN(C)C(=O)c2[nH]c(C)c(C(C)=O)c2C)c1OC	1%	12µM*	1%	2	-2	7.4µM*
CC(C)c1nc(N2CCN(C(=O)c3ccco3)CC2)c2c3c(sc2n1)CCCC3	-70%	10µM*	-31%	-3	0	15%
CN(CC(=O)Nc1cccc(F)c1)C(=O)C1CC(=O)N(Cc2ccco2)C1 (stereo not drawn)	.	-27%	-8%	.	.	?
COC(=O)c1ccc(NC(=O)NC2CCCCC2)cc1	1%	13%	15%	110*	41*	9%
O=C(COC(=O)c1ccc[nH]c1=O)Nc1cc(S(=O)(=O)N2CCCCC2)ccc1Cl	.	1%	2%	11	7	-1%
O=C(CN1CCN(c2ccc(O)cc2)CC1)Nc1cc([N+](=O)[O-])ccc1Cl	17%	13%	21%	-7	6	?
O=C(OCN1C(=O)c2ccccc2C1=O)c1ccccc1	-8%	4%	-6%	-9	-4	5%
CC(=O)N1CCC2(CC1)CC(=O)c1cc(OCC(=O)N3CCOCC3)ccc1O2	.	-4%	0%	7	-1	14%
O=C(OCC(=O)N1CCCc2ccccc21)c1cc(Cl)ccc1O	4%	17%	?	-12	8	0%
CC1CCN(C(=O)c2cc3c(=O)n4ccccc4nc3s2)CC1	-15%	39%	-1%	83*	26	?
COc1ccc(CCNC(=O)c2ccc3c(=O)n4c(nc3c2)CCC4)cc1OC	.	-24%	1%	.	.	9%
O=C(Nc1ccc(F)cc1)C1CC2CCC1C2 (stereo not drawn)	-4%	6%	0%	18	18	?
O=C1C(Cl)=C(N2CCC(C(=O)O)CC2)C(=O)c2ccccc21	6%	12µM*	-3%	-8	1	12µM*
Clc1ccc(Cc2nc(-c3ccncc3)no2)cc1	5%	?	-2%	38	17*	-8%
CC1CCN(S(=O)(=O)c2ccc3nc(-c4ccccn4)cc(C(=O)NCCN(C)Cc4ccccc4)c3c2)CC1	.	-15%	0%	4	-1	36%[5.75 µM]
CCOC(=O)CNC(=O)C(Cc1ccccc1)NC(=O)OCc1ccccc1 (stereo not drawn)	.	19%	1%	-6	-2	11%
CC(Cl)C(=O)c1ccc2c(c1)CCN2C(=O)C1CC1 (stereo not drawn)	.	-25%	-3%	44	21*	?
Cc1ccc(SCn2nnc3ccccc3c2=O)c(C)c1	-4%	i	-13%	118*	51*	189%
COc1ccc(OC)c(NC(=O)COC(=O)c2c3c(nc4ccccc24)CCCC3)c1	-10%	8.3µM*	-12%	-9	-2	.
CC(C)c1nc(-c2c(N)n(C)c(=O)n(C)c2=O)sc1C(=O)C(C)(C)C	4%	9%	-4%	-4	1	12%
O=C(c1cccc(Cl)c1)N1CCC(=O)N(C(COCc2ccccc2)Cc2ccccc2)CC1 (stereo not drawn)	-29%	?	10%	-16	-6	10µM*
CCOC(=O)C1=C(CC)Nc2ccccc2N=C1NC(=O)c1ccc(C)c(S(=O)(=O)N2CCOCC2)c1	.	?	-4%	.	.	10µM*
CCOc1cc(/C=N\NC(=O)c2ccc(NC(=O)C(C)(C)C)cc2)ccc1OC(=O)c1ccc(OC)cc1	18%	.	-5%	-6	2	16%
CN1CCN(CC(=O)Nc2ccc(Cl)cc2Cl)CC1	3%	15%	6%	25	10	9.3µM*
Cc1ccccc1-c1cc(C(=O)NCc2cccs2)nn1CC1CC(c2cccc([N+](=O)[O-])c2)=NO1 (stereo not drawn)	.	3.3µM*	-3%	.	.	2.1µM*
